# PMC11062922 (Nature Chemical Biology, 2023)
# Read-outs that look alike come from different tables or passages of the source.
# Legend:
# [1] = tested on: CSNK2A1; settings: hek293t cells
# [2] = tested on: CSNK2A2; settings: hek293t cells
# [3] = tested on: ACVR2B; design: species or system human, MV4-11 + K-562 + COLO205 + SK-N-BE2 + OVCAR-8; settings: read-out: apparent Kd; compound concentrations: 100 nM and 1000 nM (sheet 'Samples'), CATDS: 0.34366648341671902; n = 1
# [4] = tested on: EPHA7; design: species or system human, MV4-11 + K-562 + COLO205 + SK-N-BE2 + OVCAR-8; settings: read-out: apparent Kd, compound concentrations: 100 nM and 1000 nM (sheet 'Samples'), n = 1
# [5] = tested on: FES; design: species or system human, MV4-11 + K-562 + COLO205 + SK-N-BE2 + OVCAR-8; settings: read-out: apparent Kd, compound concentrations: 100 nM and 1000 nM (sheet 'Samples'), n = 1
# [6] = tested on: NEK1; design: species or system human, MV4-11 + K-562 + COLO205 + SK-N-BE2 + OVCAR-8; settings: read-out: apparent Kd, compound concentrations: 100 nM and 1000 nM (sheet 'Samples'), n = 1
# [7] = tested on: PLK1; design: species or system human, MV4-11 + K-562 + COLO205 + SK-N-BE2 + OVCAR-8; settings: read-out: apparent Kd; compound concentrations: 100 nM and 1000 nM (sheet 'Samples'), CATDS: 1.2041031249847799E-2; n = 1
# [8] = tested on: GRK6; design: species or system human, MV4-11 + K-562 + COLO205 + SK-N-BE2 + OVCAR-8; settings: read-out: apparent Kd; compound concentrations: 100 nM and 1000 nM (sheet 'Samples'), CATDS: 6.7200037487984698E-3; n = 1
# [9] = tested on: BMPR1A; design: species or system human, MV4-11 + K-562 + COLO205 + SK-N-BE2 + OVCAR-8; settings: read-out: apparent Kd; compound concentrations: 100 nM and 1000 nM (sheet 'Samples'), CATDS: 5.9129989995003003E-3; n = 1
# [10] = tested on: CAMK2B; design: species or system human, MV4-11 + K-562 + COLO205 + SK-N-BE2 + OVCAR-8; settings: read-out: apparent Kd; compound concentrations: 100 nM and 1000 nM (sheet 'Samples'), CATDS: 6.4404686092337498E-3; n = 1
# [11] = tested on: CDK12; design: species or system human, MV4-11 + K-562 + COLO205 + SK-N-BE2 + OVCAR-8; settings: read-out: apparent Kd, compound concentrations: 100 nM and 1000 nM (sheet 'Samples'), n = 1
# [12] = tested on: MAP3K1; design: species or system human, MV4-11 + K-562 + COLO205 + SK-N-BE2 + OVCAR-8; settings: read-out: apparent Kd; compound concentrations: 100 nM and 1000 nM (sheet 'Samples'), CATDS: 4.4631882369260602E-3; n = 1
# [13] = tested on: MAP3K6; design: species or system human, MV4-11 + K-562 + COLO205 + SK-N-BE2 + OVCAR-8; settings: read-out: apparent Kd, compound concentrations: 100 nM and 1000 nM (sheet 'Samples'), n = 1
# [14] = tested on: MDN1; design: species or system human, MV4-11 + K-562 + COLO205 + SK-N-BE2 + OVCAR-8; settings: read-out: apparent Kd; compound concentrations: 100 nM and 1000 nM (sheet 'Samples'), CATDS: 5.0398543071368297E-3; n = 1
# [15] = tested on: PI4KB; design: species or system human, MV4-11 + K-562 + COLO205 + SK-N-BE2 + OVCAR-8; settings: read-out: apparent Kd; compound concentrations: 100 nM and 1000 nM (sheet 'Samples'), CATDS: 8.6005526131726403E-3; n = 1
# [16] = tested on: PIK3CB; design: species or system human, MV4-11 + K-562 + COLO205 + SK-N-BE2 + OVCAR-8; settings: read-out: apparent Kd; compound concentrations: 100 nM and 1000 nM (sheet 'Samples'), CATDS: 8.3047003401232992E-3; n = 1
# [17] = tested on: ZAK; design: species or system human, MV4-11 + K-562 + COLO205 + SK-N-BE2 + OVCAR-8; settings: read-out: apparent Kd; compound concentrations: 100 nM and 1000 nM (sheet 'Samples'), CATDS: 4.0930423662174304E-3; n = 1
# [18] = tested on: CDK4; design: species or system human, MV4-11 + K-562 + COLO205 + SK-N-BE2 + OVCAR-8; settings: read-out: apparent Kd, compound concentrations: 100 nM and 1000 nM (sheet 'Samples'), n = 1
# [19] = tested on: PIM3; design: species or system human, MV4-11 + K-562 + COLO205 + SK-N-BE2 + OVCAR-8; settings: read-out: apparent Kd; compound concentrations: 100 nM and 1000 nM (sheet 'Samples'), CATDS: 9.0008616948043199E-2; n = 1
smiles,measurement,setting,value
COc1cc(Nc2ncc3c(C)nc(-c4cc5ccccc5[nH]4)n3n2)cc(OC)c1OC [GW869516X],IC50,"[1]; read-out: Average, SD, n = 2",446 nM
same,IC50,[1]; read-out: Rep 1,471 nM
same,IC50,[1]; read-out: Rep 2,421 nM
same,IC50,"[2]; read-out: Average, SD, n = 2",319 nM
same,IC50,[2]; read-out: Rep 1,135 nM
same,IC50,[2]; read-out: Rep 2,503 nM
Cc1ccc(Nc2ccnc(Nc3ccc4c(c3)CS(=O)(=O)C4)n2)cc1O.Cl [GW579362A],potency estimated from few doses,[3],12.4 nM
CCOC(=O)N1CCC(n2cnc(-c3ccc(F)cc3)c2-c2ccnc(N)n2)CC1 [SB-219952],potency estimated from few doses,[4]; CATDS: 8.0080287869844797E-3,1690 nM
COc1ccc(Nc2ncc(C#N)c(Nc3ccccc3C(N)=O)n2)cc1N1CCN(C)CC1.Cl [GSK1558669A],potency estimated from few doses,[5]; CATDS: 8.0815646455300594E-3,387 nM
same,potency estimated from few doses,[6]; CATDS: 8.9161421311332902E-3,272 nM
same,potency estimated from few doses,[7],113 nM
O=C1N=C(NCCc2ccc(Cl)cc2)S/C1=C\c1ccc2ncccc2c1 [RO4498479-000],potency estimated from few doses,[5]; CATDS: 7.5853712865523596E-3,1210 nM
same,potency estimated from few doses,[8],1960 nM
Cn1ncc2c(N)ncnc21 [SKF-18267],potency estimated from few doses,[9],595 nM
same,potency estimated from few doses,[10],514 nM
same,potency estimated from few doses,[11]; CATDS: 3.82162717704907E-3,1510 nM
same,potency estimated from few doses,[4]; CATDS: 4.1620084388922602E-3,1210 nM
same,potency estimated from few doses,[5]; CATDS: 5.1575309929755304E-3,766 nM
same,potency estimated from few doses,[12],1030 nM
same,potency estimated from few doses,[13]; CATDS: 4.1891325824414301E-3,1190 nM
same,potency estimated from few doses,[14],801 nM
same,potency estimated from few doses,[6]; CATDS: 3.5725639465568099E-3,1820 nM
same,potency estimated from few doses,[15],328 nM
same,potency estimated from few doses,[16],345 nM
same,potency estimated from few doses,[17],1260 nM
O=C(O)C(F)(F)F.O=C(O)C(F)(F)F.O=c1[nH]ccc2nc(N[C@@H]3CCCNC3)nc(Nc3ccc(S(=O)(=O)N4CCOCC4)cc3)c12.O=c1[nH]ccc2nc(N[C@@H]3CCCNC3)nc(Nc3ccc(S(=O)(=O)N4CCOCC4)cc3)c12 [GSK2177277A],potency estimated from few doses,[18]; CATDS: 6.3800508588872503E-3,1600 nM
FC(F)(F)c1ccc(-c2ncn(CCCN3CCOCC3)c2-c2ccncc2)cc1 [SB-217780],potency estimated from few doses,[13]; CATDS: 0.20378278704682301,1720 nM
COc1cc(Nc2nccc(N3CCC(NC(=O)c4cccc(NC(C)=O)c4)C3)n2)cc(OC)c1OC (stereo not drawn) [GSK1379754A],potency estimated from few doses,[19],1470 nM
CCN(CC)Cc1ccc(Nc2nccc(-c3cnn4ncccc34)n2)cc1 [GW780056X],potency estimated from few doses,[11]; CATDS: 2.2557982772038999E-2,899 nM
same,potency estimated from few doses,[18]; CATDS: 1.9618421656054302E-2,1420 nM
